Measurements taken from the supplement of paper PMC8728848.
About 410 targets per protein were measured; listed, in parts, are those with the strongest signals and a random draw of the rest.

Columns and labels:
Assay in all cases: glycan array binding signal (z-score within array); higher = stronger binding
Conditions in all cases: glycan notation: IUPAC condensed, linker removed
Fuc(a1-2)Gal = target: Fuc(a1-2)Gal
Method in brief: (§1)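 The binding signal is a Z-score computed within each array. Data were drawn from 3228 arrays in the Consortium for Functional Glycomics database, restricted to those with a known protein sequence. Scores were averaged over arrays of the same protein sequence at different concentrations or buffers, and over linkers, and negative values can be taken as non-binding.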

[1] = target: Fuc(a1-2)Gal(b1-3)GlcNAc(b1-2)Man(a1-3)[Fuc(a1-2)Gal(b1-3)GlcNAc(b1-2)Man(a1-6)]Man(b1-4)GlcNAc(b1-4)GlcNAc
Method in brief: as §1

[2] = target: Fuc(a1-2)Gal(b1-3)GlcNAc(b1-3)[Gal(b1-4)GlcNAc(b1-6)]Gal(b1-4)Glc
Method in brief: as §1

[3] = target: Fuc(a1-2)Gal(b1-4)Fuc(a1-3)]GlcNAc(b1-2)Man(a1-3)[Fuc(a1-2)Gal(b1-4)[Fuc(a1-3)]GlcNAc(b1-2)Man(a1-6)]Man(b1-4)GlcNAc(b1-4)GlcNAc
Method in brief: as §1

Fuc(a1-2)Gal(b1-4)GlcNAc = target: Fuc(a1-2)Gal(b1-4)GlcNAc
Method in brief: as §1

Fuc(a1-2)[Gal(a1-3)]Gal = target: Fuc(a1-2)[Gal(a1-3)]Gal
Method in brief: as §1

[4] = target: Fuc(a1-2)[Gal(a1-3)]Gal(b1-4)GlcNAc(b1-2)Man
Method in brief: as §1

[5] = target: Fuc(a1-2)[GalNAc(a1-3)]Gal(b1-3)GlcNAc(b1-3)GalNAc
Method in brief: as §1

[6] = target: Fuc(a1-2)[GalNAc(a1-3)]Gal(b1-4)GlcNAc(b1-6)GalNAc
Method in brief: as §1

[7] = target: Fuc(a1-2)[GalNAc(a1-3)]Gal(b1-4)[Fuc(a1-3)]GlcNAc
Method in brief: as §1

[8] = target: Fuc(a1-2)[GalNAc(a1-3)]Gal(b1-4)[Fuc(a1-3)]GlcNAc(b1-3)GalNAc
Method in brief: as §1

[9] = target: Fuc(a1-3)[Gal(b1-4)]GlcNAc(b1-2)Man
Method in brief: as §1

[10] = target: Gal(a1-3)Gal(b1-4)[Fuc(a1-3)]GlcNAc(b1-2)Man(a1-3)[Gal(a1-3)Gal(b1-4)[Fuc(a1-3)]GlcNAc(b1-2)Man(a1-6)]Man(b1-4)GlcNAc(b1-4)GlcNAc
Method in brief: as §1

[11] = target: Gal(a1-4)Gal(b1-3)GlcNAc(b1-2)Man(a1-3)[Gal(a1-4)Gal(b1-3)GlcNAc(b1-2)Man(a1-6)]Man(b1-4)GlcNAc(b1-4)GlcNAc
Method in brief: as §1

Gal(b1-2)Gal = target: Gal(b1-2)Gal
Method in brief: as §1

Gal(b1-3)GalNAc = target: Gal(b1-3)GalNAc
Method in brief: as §1

[12] = target: Gal(b1-3)GlcNAc(b1-3)GalNAc
Method in brief: as §1

[13] = target: Gal(b1-3)[Neu5Ac(b2-6)]GalNAc
Method in brief: as §1

[14] = target: Gal(b1-4)GalNAc(a1-3)[Fuc(a1-2)]Gal(b1-4)GlcNAc
Method in brief: as §1

Gal(b1-4)Glc6S = target: Gal(b1-4)Glc6S
Method in brief: as §1

[15] = target: Gal(b1-4)GlcNAc(b1-2)Man(a1-6)[GlcNAc(b1-2)Man(a1-3)]Man(b1-4)GlcNAc(b1-4)GlcNAc
Method in brief: as §1

[16] = target: Gal(b1-4)GlcNAc(b1-2)[Gal(b1-4)GlcNAc(b1-6)]Man(a1-6)[Gal(b1-4)GlcNAc(b1-2)Man(a1-3)]Man(b1-4)GlcNAc(b1-4)GlcNAc
Method in brief: as §1

[17] = target: Gal(b1-4)GlcNAc(b1-3)Gal(b1-4)GlcNAc(b1-2)Man(a1-3)[Gal(b1-4)GlcNAc(b1-3)Gal(b1-4)GlcNAc(b1-2)Man(a1-6)]Man(b1-4)GlcNAc(b1-4)GlcNAc
Method in brief: as §1

[18] = target: Gal(b1-4)GlcNAc(b1-3)Gal(b1-4)GlcNAc(b1-2)[Gal(b1-4)GlcNAc(b1-3)Gal(b1-4)GlcNAc(b1-6)]Man(a1-6)[Gal(b1-4)GlcNAc(b1-3)Gal(b1-4)GlcNAc(b1-2)Man(a1-3)]Man(b1-4)GlcNAc(b1-4)GlcNAc
Method in brief: as §1

[19] = target: Gal(b1-4)GlcNAc(b1-3)Gal(b1-4)GlcNAc(b1-3)Gal(b1-4)GlcNAc(b1-2)Man(a1-3)[Gal(b1-4)GlcNAc(b1-3)Gal(b1-4)GlcNAc(b1-3)Gal(b1-4)GlcNAc(b1-2)Man(a1-6)]Man(b1-4)GlcNAc(b1-4)[Fuc(a1-6)]GlcNAc
Method in brief: as §1

[20] = target: Gal(b1-4)GlcNAc(b1-3)Gal(b1-4)GlcNAc(b1-3)Gal(b1-4)GlcNAc(b1-3)Gal(b1-4)GlcNAc(b1-2)[Gal(b1-4)GlcNAc(b1-3)Gal(b1-4)GlcNAc(b1-3)Gal(b1-4)GlcNAc(b1-3)Gal(b1-4)GlcNAc(b1-6)]Man(a1-6)[Gal(b1-4)GlcNAc(b1-3)Gal(b1-4)GlcNAc(b1-3)Gal(b1-4)GlcNAc(b1-3)Gal(b1-4)GlcNAc(b1-2)Man(a1-3)]Man(b1-4)GlcNAc(b1-4)[Fuc(a1-6)]GlcNAc
Method in brief: as §1

[21] = target: Gal(b1-4)GlcNAc(b1-3)Gal(b1-4)GlcNAc(b1-3)[Gal(b1-4)GlcNAc(b1-3)Gal(b1-4)GlcNAc(b1-6)]GalNAc
Method in brief: as §1

[22] = target: Gal(b1-4)GlcNAc(b1-6)GalNAc
Method in brief: as §1

[23] = target: Gal(b1-4)GlcNAc(b1-6)[Gal(b1-3)]GalNAc
Method in brief: as §1

[24] = target: Gal3S(b1-4)[Fuc(a1-3)]GlcNAc6S
Method in brief: as §1

Gal6S(b1-4)GlcNAc = target: Gal6S(b1-4)GlcNAc
Method in brief: as §1

GalNAc(a1-3)Gal = target: GalNAc(a1-3)Gal
Method in brief: as §1

B1: Epa19 (Candida glabrata) (protein)
chain: MGSSHHHHHHSSGLVPRGSHMASSKDPTRFPIGCSPQVLKTQPGLAVKLYSYGHPVPGCSYITYQYPDFPRSGYKKERKLADITGVNGKIDIDLKPNDPCRVLTGHLPSNYNYPDTLTYTNFTMILYGYFQPKVTGYHTFNLEADDLLFMNLGAGNAFDCCKAESTLDNFGNYQSYSLWGSDYAKANITVFLVSGVYYPIRLFYVNRDNNAVIDFSFTTEFDKEKVHDFTSYFFSASDGEQCPGSV
glycan array binding signal (z-score) (Fuc(a1-2)Gal): -0.231 | glycan array binding signal (z-score) [1]: 0.072 | glycan array binding signal (z-score) [2]: -0.333 | glycan array binding signal (z-score) [3]: 2.57 | glycan array binding signal (z-score) (Fuc(a1-2)Gal(b1-4)GlcNAc): -0.459 | glycan array binding signal (z-score) (Fuc(a1-2)[Gal(a1-3)]Gal): -0.947 | glycan array binding signal (z-score) [4]: 0.045 | glycan array binding signal (z-score) [5]: 2.07 | glycan array binding signal (z-score) [6]: 0.209 | glycan array binding signal (z-score) [7]: -0.301 | glycan array binding signal (z-score) [8]: 1.08 | glycan array binding signal (z-score) [9]: -0.217 | glycan array binding signal (z-score) [10]: 2.47 | glycan array binding signal (z-score) [11]: -0.21 | glycan array binding signal (z-score) (Gal(b1-2)Gal): -0.099 | glycan array binding signal (z-score) (Gal(b1-3)GalNAc): -0.306 | glycan array binding signal (z-score) [12]: -0.204 | glycan array binding signal (z-score) [13]: 2.39 | glycan array binding signal (z-score) [14]: -0.193 | glycan array binding signal (z-score) (Gal(b1-4)Glc6S): 2.4 | glycan array binding signal (z-score) [15]: 0.102 | glycan array binding signal (z-score) [16]: -1.26 | glycan array binding signal (z-score) [17]: 2.29 | glycan array binding signal (z-score) [18]: 0.736 | glycan array binding signal (z-score) [19]: 0.256 | glycan array binding signal (z-score) [20]: 0.024 | glycan array binding signal (z-score) [21]: 1.4 | glycan array binding signal (z-score) [22]: -0.146 | glycan array binding signal (z-score) [23]: 0.35 | glycan array binding signal (z-score) [24]: 0.49 | glycan array binding signal (z-score) (Gal6S(b1-4)GlcNAc): -0.372 | glycan array binding signal (z-score) (GalNAc(a1-3)Gal): -0.246
